Screens deposited in PubChem BioAssay by National Center for Advancing Translational Sciences (NCATS).
SW480 rerep – DNA re-replication induction in SW480 cells. SW480 DNA re-replication, Hoechst DNA content imaging, 48 h. Potency, µM (doses to about 46.1 µM), most hits filed as activators. 340,000 tested, 1.8% active; note: nearly all actives have a fitted effect of over 55% in size
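Image-based DNA-content assay: after two days of treatment, nuclei were labelled with the DNA dye Hoechst and imaged, and hits were compounds raising the count of nuclei showing high fluorescence intensity.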
KB-V1 MDR tox – kills drug-selected multidrug resistant KB-V1 cells | KB-V1 MDR cells viability, CellTiter-Glo, 72 h | Potency, µM (doses to about 46.1 µM), hits mostly cytotoxic | 400,000 tested, 3.4% active | AID 1347076; note: nearly all actives have a fitted effect of over 60% in size
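qHTS viability screen in drug-selected KB-V1 MDR cells: 72 h compound treatment at 37 degrees C, ATP luminescence end point.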
KB-3-1 tox – kills parental KB-3-1 adenocarcinoma cells; KB-3-1 viability, CellTiter-Glo ATP luminescence, 72 h; Potency, µM (top dose mostly 46.1 µM), hits mostly cytotoxic; 400,000 tested, 1.4% active; AID 1347075; note: nearly all actives have a fitted effect of over 60% in size
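Parental KB-3-1 adenocarcinoma cells in phenol-red-free DMEM with 10% FBS were pin-treated with compounds at several concentrations, incubated 72 h at 37 °C, and viability read by CellTiter-Glo luminescence; concentration-effect curves were fitted after normalization.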
MCF10A rereplic – induces DNA re-replication in MCF 10a normal breast cells; 350,000 tested, 2.9% active; MCF 10A DNA re-replication, Hoechst nuclear intensity, 48 h; Potency, µM (doses to about 46.1 µM), usual class: activators; note: nearly all actives have a fitted effect of over 50% in size
PINK1 expr mod – modulators of PINK1 expression | AID 624263 | PINK1 immunofluorescence, high-content cytometry, 24 h | 410,000 tested, 0.2% active | Potency, µM (doses to about 76.6 µM), most hits filed as activators; active = well fitted activation curve with a large enough effect; inconclusive = small, poorly fitted or top-dose-only effect; cell line not stated here; note: nearly all actives have a fitted effect of over 65% in size
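Stable cell line treated 24 h with compounds at 5 concentrations (CCCP controls), then fixed and immunostained for PINK1 plus nuclear and cell stains; PINK1 immunofluorescence quantified by laser-scanning microplate cytometry.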
12-LOX inh – ALOX12 (human) lipoxygenase inhibition; purified 12hLO, xylenol orange hydroperoxide absorbance; AID 1671190; 580,000 tested, 1.1% active; P18054; Potency, µM (doses to about 108 µM), actives largely listed as inhibitors
Target sequence (P18054 whole entry, looked up): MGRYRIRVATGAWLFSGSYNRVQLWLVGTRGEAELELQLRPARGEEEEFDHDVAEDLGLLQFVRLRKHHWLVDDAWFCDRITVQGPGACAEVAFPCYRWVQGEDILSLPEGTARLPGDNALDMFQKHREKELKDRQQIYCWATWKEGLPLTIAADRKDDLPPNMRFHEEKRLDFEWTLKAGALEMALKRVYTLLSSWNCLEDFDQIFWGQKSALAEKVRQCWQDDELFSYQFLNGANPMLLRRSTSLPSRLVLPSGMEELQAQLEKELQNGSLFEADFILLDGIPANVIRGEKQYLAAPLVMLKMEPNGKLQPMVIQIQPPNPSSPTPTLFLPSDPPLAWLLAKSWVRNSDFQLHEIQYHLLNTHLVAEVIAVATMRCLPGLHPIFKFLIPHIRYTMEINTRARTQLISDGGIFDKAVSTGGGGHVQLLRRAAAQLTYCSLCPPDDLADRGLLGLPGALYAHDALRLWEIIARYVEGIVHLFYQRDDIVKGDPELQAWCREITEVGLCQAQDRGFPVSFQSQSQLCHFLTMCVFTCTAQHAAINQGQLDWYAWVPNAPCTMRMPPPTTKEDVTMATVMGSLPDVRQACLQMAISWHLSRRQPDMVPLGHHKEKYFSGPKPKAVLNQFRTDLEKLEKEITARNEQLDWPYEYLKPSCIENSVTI
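Purified human 12hLO (150 nM final) in 25 mM Hepes, 0.01% Triton X-100, pH 7.0 was preincubated 15 min at room temperature with compound. Then 40 uM arachidonic acid was added, 30 min. Hydroperoxide was read by Fe-XO absorbance ratio 573/405 nm.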
Hits are given with their value; i = inactive; ? = inconclusive; nt = not tested or not shown; [ ] = remark or other dose. Sampled rows, rich in hits. Any-hit rate of the full collection: about 5.8%. Unless noted, calls come from the whole dose curve; as a rule, active = well fitted curve in the direction sought with a large enough effect; inconclusive = small, poorly fitted or top-dose-only effect, or another doubt; inactive = no such curve, though single readings can be large; an effect the other way counts as inactive or inconclusive.

SMILES | SW480 rerep | KB-V1 MDR tox | KB-3-1 tox | MCF10A rereplic | PINK1 expr mod | 12-LOX inh
CCCCN(C)c1nc(-c2ccco2)c2c(c1C#N)CC(C)(C)OC2 | 16µM | i | i | ? | i | 40µM
Cc1ccc(C(=O)c2ccccc2C(=O)N(C)Cc2cccs2)cc1C | nt | nt | nt | nt | nt | i
CCCCC/C=C\C=C\C(=O)OCC | nt | nt | nt | nt | nt | i
COc1ccc(C(=O)NCc2cc(C)nc3ccccc23)cc1 | ? | i | 18.4µM | ? | i | i
CCOC(=O)c1ccc(NC(=O)Nc2ccc3c4c(cccc24)C(=O)N3CC)cc1 | i | i | i | 23µM | ? | i
CC(=O)c1ccccc1NC(=O)CSCc1nc2sc(C)c(C)c2c(=O)[nH]1 | i | ? | i | i | i | ?
COC[C@@H]1CN(S(=O)(=O)c2ccc(C)cc2)C[C@H]1c1nc(C)no1 | nt | nt | nt | nt | nt | i
CC(NC(=O)C(Cc1ccccc1)N1C(=O)C2C3CCC(C3)C2C1=O)c1ccccc1 (centres undefined) | i | 7.3µM | i | i | i | i
CCC(C)[C@H](NC(=O)Nc1ccc2oc(-c3cccnc3)nc2c1)C(=O)OC (some centres undefined) | nt | nt | nt | nt | nt | i
O=C(Nc1nc2c(s1)CCCC2)c1cc(-c2ccncc2)nc2ccccc12 | i | i | ? | i | ? | i
CCN1c2cc(C(=O)Nc3ccc(OC(F)(F)F)cc3)ccc2C(=O)N2CCCCCC21 (centres undefined) | nt | nt | nt | nt | nt | i
CCNc1cc(N2CCC(CCC(=O)N3CCN(c4ncccn4)CC3)CC2)ncn1 | nt | nt | nt | nt | nt | i
COc1cccc(-c2cc(C(=O)N3CCN(c4ncccn4)CC3)c3ccccc3n2)c1 | i | ? | i | 15µM | i | ?
COc1cccc(NCc2cc(=O)n3[nH]c(-c4ccc(C)cc4)nc3n2)c1 | nt | nt | nt | nt | nt | 39.8µM
CC(C)(C)C1CCc2c(sc(NC(=O)C3CCCO3)c2C(N)=O)C1 (centres undefined) | ? | i | i | 18µM | i | i
Cc1ccc(C2C(C#N)=C(N)Oc3cc(N)ccc32)cc1 (centres undefined) | i | i | i | ? | i | i
O=C(CCc1ncc(-c2ccccc2F)o1)Nc1ccc(F)cc1 | nt | nt | nt | nt | nt | i
COc1ccccc1NC(=O)Nc1nc(CC(=O)NCc2ccccn2)cs1 | 12µM | i | i | ? | i | i
CC[C@@]1(C(=O)OC)N[C@H](CN(C)C(=O)c2ccc(F)cc2)[C@@H]2C(=O)N(C)C(=O)[C@@H]21 | i | i | i | i | i | 8.91µM
O=C(O)c1ccc(Nc2nc3ccccc3nc2NS(=O)(=O)c2ccc(F)cc2)cc1 | i | i | i | 23µM | i | ?
c1ccc(-c2ccc(-c3nc(-c4ccccn4)no3)cc2)cc1 | i | 8.2µM | 13µM | i | i | i
Nc1cccc2[nH]c(=O)c3ccccc3c12 | i | i | ? | i | i | i
Fc1ccc(-c2nc3ccc(Cl)cn3c2Cc2ccccc2C(F)(F)F)cc1 | nt | i | i | nt | i | i
O=C(c1ccccc1)N1CCC(N2Cc3ccccc3C2=O)CC1 | nt | nt | nt | nt | nt | i[6.33 µM]
COc1cc(OC)cc(C(=O)Nc2nc(CC(=O)NCc3ccc(F)cc3)cs2)c1 | ? | ? | ? | ? | i | ?
SMILES | SW480 rerep | KB-V1 MDR tox | KB-3-1 tox | MCF10A rereplic | PINK1 expr mod | 12-LOX inh
CCOc1ccccc1C=C1SC(=S)NC1=O | i | i | i | 18.4µM | ? | i
COc1ccc(C(=O)NC(=S)N(Cc2ccccc2)Cc2ccccc2)cc1 | ? | ? | ? | i[0.0737 µM] | i | 35.5µM
Cc1cc(C(=O)Nc2sc3c(c2C#N)CCC(C)C3)no1 (centres undefined) | ? | 12µM | ? | 9.2µM | i | i
CCCc1nc(SC)ncc1C(=O)Nc1ccccc1F | nt | nt | nt | nt | nt | i
O=c1[nH]c(CN2CCN(S(=O)(=O)/C=C/c3ccccc3)CC2)nc2cc(Cl)ccc12 | ? | ? | 23µM | 18µM | i | i
COc1ccc(OC)c(NS(=O)(=O)c2ccc(NC(C)=O)cc2)c1 | i | 20.6µM | ? | ? | i | i
COc1cc(/C=N/O)c(Br)cc1OCC(=O)Nc1ccccc1C | ? | 8.2µM | i | i | i | i
Cc1ccccc1C(OC(=O)c1nn(C)c(=O)c2ccccc12)C(F)(F)F (centres undefined) | nt | nt | nt | nt | nt | i
COc1ccc(C2=NOC(C(=O)NCc3cccnc3)C2)cc1OC (centres undefined) | ? | ? | ? | ? | i | i
CCCCC1=CC2=CC(=O)C(C)(OC(=O)CC)C(=O)C2=CN1c1cccc(C#N)c1 (centres undefined) | i | i | i | i | i | ?
O=C(NCc1n[nH]c(=O)c2ccccc12)c1ccc(Cl)cc1Cl | nt | nt | nt | nt | nt | i
Cc1cccc2c(C(=O)NCc3cccs3)cc(-c3cccnc3)nc12 | nt | nt | nt | nt | nt | i
CCCc1nc2c(s1)CCc1onc(-c3ccc(OC)cc3)c1-2 | i | i | i | 8.2µM | i | ?
CC(=O)n1cc([C@@H]2C=C(C(=O)NCc3ccccc3)O[C@H](OCc3ccc(CO)cc3)C2)c2ccccc21 | i | i | i | 13µM | i | i
CN1CCN(C(=O)c2ccc(N(Cc3ccc(Cl)cc3)S(C)(=O)=O)cc2)CC1 | ? | i | i | 5.8µM | i | i
COc1ccc(NC(=S)NC(=O)/C=C/c2ccco2)c(OC)c1 | i | i | i | i | i | 35µM
COc1ccc([C@H]2C[C@H](O)[C@@H](n3cc(-c4ccc(F)cc4)nn3)CN2CC2CCCCC2)cc1 | nt | ? | ? | nt | i | i
N#C/C(=C\c1cccnc1)c1nc2c(s1)CCCC2 | i | ? | i | i | i | i
Fc1ccc(/C=N/Nc2cccc(Cl)c2)cc1F | nt | nt | nt | nt | nt | 4µM
CC(C)CC(NC(=O)C1CCCCC1)C(=O)NCCc1ccccc1 (centres undefined) | nt | nt | nt | nt | nt | i
CC1(C)SC(=S)N(Cc2ccc3c(c2)OCO3)C1N(O)C(=O)NC1CCCCC1 (centres undefined) | i | 15µM | ? | i | i | i
COc1ccc(-n2c(-c3ccco3)nc3c(cnn3-c3ccc(Cl)cc3)c2=O)cc1 | nt | i | ? | nt | i | i
COc1ccccc1C1=NN(C(=S)Nc2ccccc2)C(c2ccco2)C1 (centres undefined) | ? | 15µM | ? | i | i | ?
Cc1ccc(Cl)cc1NC(=O)C1CCCN(S(=O)(=O)c2c(C)noc2/C=C/N(C)C)C1 (centres undefined) | nt | i | i | nt | i | i
CC(=O)Oc1ccc2c(=O)c(-c3ccc4c(c3)OCCCO4)c(C)oc2c1 | nt | nt | nt | nt | nt | i
Cc1ccc(N(Cc2cc3ccccc3[nH]c2=O)C(=O)c2cccs2)cc1C | ? | ? | i | i | i | i
